Most compounds without a hit are left out; they make up all but 2.4% or so of the library.
WRN helicase inh: blocks human WRN helicase. Q14191. WRN helicase unwinding, fluorescent forked duplex, kinetic. Potency, µM (doses to about 114 µM), inactives show at the highest dose activity change, negative = inhibition, hits mostly inhibitors. 0.46% of 360,000 active; further: on the % scale 0 is the no-effect control and ±100 the full control effect; nearly all actives have a fitted effect of over 55% in size
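Screening of the MLSMR collection measured strand separation of a quenched forked DNA duplex (100 nM) by 20 nM WRN with 2 mM ATP, all final. Compounds were preincubated with enzyme 15 min at room temperature.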
Pol eta inh: inhibitors of human DNA polymerase eta. Q9Y253. recombinant Pol eta, fluorescent DNA replication assay. Potency, µM (highest dose often 114 µM), inactives show top-dose activity change, negative = inhibition, usual class: inhibitors. 1.2% of 390,000 active. AID 588591; further: on the % scale 0 is the no-effect control and ±100 the full control effect
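Fluorescent replication assay: 50 nM final substrate added after a 15 min room-temperature compound preincubation with 10 nM enzyme. Signal taken at 0 min and again at 10 min.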
POLK inh: DNA polymerase kappa (human) inhibition; 0.53% of 400,000 active; purified Pol kappa, fluorescent DNA synthesis assay, 10 min; Potency, µM (titrated, usually from 107 µM), without a hit: at the top dose activity, negative = inhibition, most hits filed as inhibitors; AID 588579; further: on the % scale 0 is the no-effect control and ±100 the full control effect
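50 nM final substrate added after 15 min RT preincubation of 10 nM Pol kappa with compound; fluorescence read at 0 and 10 min.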
FEN1 inh: human FEN1 inhibition. P39748. 0.35% of 390,000 active. Potency, µM (highest dose often 114 µM), without a hit: at the top dose activity change, negative = inhibition, actives largely listed as inhibitors. Recombinant FEN1 flap cleavage, fluorescence, 15 min; further: on the % scale 0 is the no-effect control and ±100 the full control effect; nearly all actives have a fitted effect of over 65% in size
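Potency values derive from four-parameter Hill fits of normalized qHTS data. The reaction used 10 nM FEN1 preincubated 15 min at room temperature with compound, then 50 nM DNA substrate, read at 0 and 15 min.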
POLI inh: inhibitors of human DNA polymerase iota. Pol iota fluorescent replication assay, 10 min. Q9UNA4. 1% of 390,000 active. Potency, µM (highest dose often 115 µM), for the others: top-dose activity, negative = inhibition, hits mostly inhibitors
Target sequence (Q9UNA4 whole entry, looked up): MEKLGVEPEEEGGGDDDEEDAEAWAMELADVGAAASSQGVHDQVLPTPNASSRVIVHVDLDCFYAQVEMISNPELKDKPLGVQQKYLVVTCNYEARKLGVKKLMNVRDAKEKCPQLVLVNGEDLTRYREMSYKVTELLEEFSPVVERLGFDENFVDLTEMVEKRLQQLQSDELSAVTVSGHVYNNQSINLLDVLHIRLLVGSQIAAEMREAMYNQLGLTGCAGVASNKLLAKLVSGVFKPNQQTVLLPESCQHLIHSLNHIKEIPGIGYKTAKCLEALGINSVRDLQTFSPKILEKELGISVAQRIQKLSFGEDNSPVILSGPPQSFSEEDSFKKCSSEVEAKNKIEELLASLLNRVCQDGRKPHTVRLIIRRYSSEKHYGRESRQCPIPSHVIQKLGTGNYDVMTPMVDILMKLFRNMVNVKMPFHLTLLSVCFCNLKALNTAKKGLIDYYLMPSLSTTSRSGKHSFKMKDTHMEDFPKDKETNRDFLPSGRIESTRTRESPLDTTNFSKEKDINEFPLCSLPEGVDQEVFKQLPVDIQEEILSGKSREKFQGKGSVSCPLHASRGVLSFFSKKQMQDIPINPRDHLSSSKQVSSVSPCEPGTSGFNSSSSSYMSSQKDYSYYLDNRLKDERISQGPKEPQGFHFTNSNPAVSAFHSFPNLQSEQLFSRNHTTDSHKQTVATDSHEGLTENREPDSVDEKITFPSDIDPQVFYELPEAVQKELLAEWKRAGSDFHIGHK
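Fluorescent replication assay read twice, at 0 min and 10 min after adding 50 nM (final) substrate. Enzyme (10 nM) and compounds were first incubated 15 min at room temperature; enzyme-free buffer wells were negative controls.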
Pol beta inh: inhibitors of human DNA polymerase beta; P06746; Pol beta primer extension/strand displacement, fluorescence kinetic; Potency, µM (series often up to 114 µM), inactives show top-dose activity change, negative = inhibition, most hits filed as inhibitors; 1.3% of 340,000 active; AID 485314; further: on the % scale 0 is the no-effect control and ±100 the full control effect
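Preincubation: enzyme (10 nM) with compound, 15 min, RT. Reaction: substrate added to 50 nM final. Reads: 0 and 10 min. Analysis: normalized, Hill fit.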
Starred values were filed as active, the others as inactive; ? = inconclusive; nt = no result given; [ ] = dose if it differs, or a comment. The call rests on the fitted dose curve; in most records, active means well fitted curve in the direction sought with a large enough effect; inconclusive means small, poorly fitted or top-dose-only effect, or another doubt; inactive means no such curve, though single readings can be large; an effect the other way counts as inactive or inconclusive. Potency means the concentration at half of the fitted maximal effect.

SMILES	WRN helicase inh	Pol eta inh	POLK inh	FEN1 inh	POLI inh	Pol beta inh
COc1ccccc1-c1nnc(SC/C(O)=C(\C#N)c2nc3ccccc3[nH]2)n1C1CCCCC1	-23%	?	-6%	-9%	10%	-26%
O=C(Cc1ccccc1)Nc1cccc(N2C(=O)C=CC2=O)c1	45µM*	-13%	-16%	8%	-13%	14%
Oc1c(C(c2ccccc2)N2CCC3(CC2)OCCO3)sc2nc(-c3ccco3)nn12 (stereo not given)	nt	2%	0%[60.1 µM]	-8%	-5%	-2%
CC1=NN(C(=O)c2ccncc2)C(=O)C1N=Nc1ccc2ccccc2c1 (stereo not given)	-1%[11.6 µM]	?	?	?	89µM*	nt
CCc1ccccc1NC(=O)C1CCCN1S(=O)(=O)c1ccc(-c2ccc(=O)[nH]n2)s1 (stereo not given)	-4%[11.6 µM]	40µM*	-25%	14%	?	-28%
CCOC(=O)c1c(NC(=O)C2CC(Cl)=CCC2C(=O)O)sc2c1CCCCC2 (stereo not given)	-19%	-11%	-23%	-16%	-1%	35µM*
N#Cc1c(-c2ccccc2)nc(SCC(=O)Nc2ccccc2)[nH]c1=O	-15%	2%	-4%	8%	7%	-21%
COc1ccc2ccccc2c1/C=N/Nc1ccc(Cl)c(C(=O)O)c1	-30%	45µM*	?	-20%	?	4%
COc1cccc(-c2cc(C(=O)Nc3cnn(Cc4ccc(F)cc4)c3)no2)c1	-13%	-12%	-21%	-3%	100µM*	37%
O=C(CCn1cccc1)NCc1ccc2c(c1)OCO2	-22%[57.1 µM]	?	?	-2%	?	50µM*
Cc1ccc(/C=C/C(=O)O)cc1S(=O)(=O)Nc1ccc(C(=O)O)cc1	0%	?	-5%	-3%	-3%	5%
O=c1cc(O)c2sc(Nc3ccc(F)c(Cl)c3)nc2[nH]1	?	-12%	-2%	-3%	43%	56µM*
COc1ccc(Br)c(/C=N/NC(=O)COc2ccc(-c3ccccc3)cc2)c1	-17%	-6%	-2%	-8%	?	2%
Cc1ccc2[nH]c(=O)c(CN(CCCO)Cc3nnnn3Cc3ccco3)cc2c1	nt	nt	?	-7%	79µM*	nt
O=C(NCCc1ccccc1)/C(=C/c1ccco1)c1ccccc1	?	?	-3%	3%	-19%	35µM*
CN(C[C@H](Cc1ccccc1)N(C[C@H](CC1CCCCC1)N(CCc1ccccc1)N=O)N=O)N=O	-9%	-12%	?	4%	89µM*	11%
CC(C)(C)C(=O)COC(=O)c1c2c(nc3ccccc13)CCC2	-12%[57.1 µM]	79µM*	-11%	2%	?	18µM*
Cc1cc(C)n2nc(C(=O)OCC(=O)c3cc(C)n(CC4CCCO4)c3C)nc2n1 (stereo not given)	1%	-9%	8%	3%	63%	-37%
Cc1ccc(-c2csc(NC(=O)CSc3nc4ccccc4[nH]3)n2)cc1	-13%	-15%	-16%	3%	-11%	5%
Cc1cc(=O)c2c(O)c3c(O)cc(O)c4c5c(O)cc(O)c6c(O)c7c(=O)cc(C)c8c1c2c(c34)c(c65)c78	nt	nt	10µM*	nt	nt	nt
C(=Nc1cccnc1)c1ccc2ccccc2n1	nt	nt	1%	-4%	4%	nt
COC(=O)CCC(C)C1CCC2C3C(O)C[C@@H]4CC(O)CC[C@@]4(C)C3CC(O)[C@]12C (stereo not given in full)	nt	nt	-14%[60.1 µM]	nt	nt	nt
CN(C(=O)CSc1nc2ccccc2n1CC(=O)N(C)C1CCCCC1)c1ccccc1	nt	-11%	3%[60.1 µM]	-1%	6%	-5%
Cc1ccc(-c2cn3nc(N4CCCC(C(=O)Nc5ccc(F)cc5)C4)sc3n2)cc1 (stereo not given)	nt	-9%	-11%	-8%	-1%	-8%
O=C1CCNc2cc3ccccc3cc21	?	?	-17%	-14%	-14%	25µM*
SMILES	WRN helicase inh	Pol eta inh	POLK inh	FEN1 inh	POLI inh	Pol beta inh
Cc1ccc(C)c(N2CCN(S(=O)(=O)c3ccc(F)c(C(=O)Nc4ccc(Cl)cc4Cl)c3)CC2)c1	nt	3%	-4%[60.1 µM]	0%	8%	-2%
O=S(=O)(c1ccc(Cl)cc1)N1CCN(c2nc(Nc3cc(Cl)ccc3O)nc3ccccc23)CC1	nt	nt	-18%	-15%[80.7 µM]	-11%[58.9 µM]	nt
COc1ccc(C)cc1-n1nnnc1SC/C(O)=C(\C#N)c1nc2ccccc2[nH]1	-14%	?	?	1%	?	?
Cc1c(C)c2ccc(OCC(=O)Nc3ccc(S(N)(=O)=O)cc3)c(C)c2oc1=O	-14%[57.1 µM]	?	?	?	?	32µM*
COC(=O)[C@@H]1[C@H]2SC(C)(C)[C@H](C(=O)OC)N2C(=O)N1Cc1cc2ccccc2n1S(=O)(=O)c1ccccc1	nt	nt	-7%	-22%	3%	nt
CCOC(=O)C1=C(CSc2nc3c(cc2C#N)CN(C)CC3)OC(N)=C(C#N)C1c1ccncc1 (stereo not given)	-29%	?	?	-13%	32µM*	?
CC(CNc1nc2ccccc2c2nc(-c3ccccc3)nn12)c1ccccc1 (stereo not given)	nt	-4%	-2%	13%	-24%	37%
O=c1cnc2cnc(Oc3ccccc3)nc2n1C1CC1	nt	nt	4%[60.1 µM]	nt	nt	nt
COc1cc(C)c(NC(C)C(=O)c2c(C)[nH]c3ccccc23)cc1OC (stereo not given)	nt	nt	-13%	0%	40%	nt
CCCOc1ccc(-c2c(C(=O)N/N=C(\C)c3cccnc3)nnn2-c2nonc2N)cc1	-1%	4%	-31%	1%	45µM*	1%
CC(C)=C1C(=O)NN(c2ccc(C)c(Cl)c2)C1=O	-30%	-7%	?	-4%	79µM*	?
Cc1ccc(CN2CC(C(=O)Nc3nnc(SCc4c(Cl)cccc4Cl)s3)CC2=O)cc1 (stereo not given)	?	?	-25%	-16%	?	13µM*
COc1ccc(C2=NN(C(=O)CSc3nc4ncc(Cl)cc4[nH]3)C(c3ccco3)C2)cc1 (stereo not given)	-28%	-11%	89µM*	-3%	45µM*	11%
C/C(=N\OCC(=O)OC(C)C(=O)Nc1ccc(C)c(S(=O)(=O)N2CCOCC2)c1)c1ccc2c(c1)OCO2 (stereo not given)	-2%[11.6 µM]	56µM*	-17%	11%	?	nt
COc1cccc(Cn2c(CNS(=O)(=O)c3ccc(C(C)(C)C)cc3)nc3cccnc32)c1	nt	-6%	0%[60.1 µM]	-8%	?	-20%
CN(CC(=O)Nc1ccc(Cl)cc1)C(=O)CCc1nc2sc3c(c2c(=O)[nH]1)CCCC3	-14%[11.6 µM]	?	-41%	-17%	28µM*	nt
Cc1ccc(NC(=S)Nc2cccc3cnccc23)cc1	3%	-15%	-5%	-1%	84%	-3%
COc1cc2c(cc1OC)CN(C(=O)Cn1ccccc1=O)CC2	-4%	35µM*	-30%	-1%	?	79µM*
Cc1ccc(NC(=O)c2ccc(C)c(S(=O)(=O)N3CCCCCC3)c2)cc1	nt	-20%	-4%[60.1 µM]	-2%	0%	-17%
